# Source: PubChem BioAssay
# Sfp PPTase inh: blocks B. subtilis Sfp PPTase activity. Potency, µM, for the others: largest response in the series, negative = inhibition, usual class: inhibitors. Q9F4F7. Biochemical Sfp PPTase activity, qHTS. actives 3.5% (n = 310,000);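 note: the enzyme is Sfp with the accession as filed and its product quenches rhodamine fluorescence; 0% = enzyme reaction without inhibitor and -100% = no enzyme wells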
#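 Fluorescence-quenching assay: 15 nM Sfp-PPTase preincubated 15 min at room temperature with compound, then 5 uM rhodamine-CoA and 12.5 uM BHQ-2-labelled YbbR peptide added. Fluorescence (ex 525/em 598 nm) read at start and after 30 min; difference gives rate.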
# BAZ2B block: BAZ2B (human) inhibition. AlphaScreen BAZ2B-H3K14Ac peptide displacement. AID 504333. Q9UIF8. Potency, µM (top dose mostly 114 µM), without a hit: at the highest dose activity change, negative = inhibition, actives largely listed as inhibitors. actives 4.4% (n = 360,000); note: % is set by controls: 0 for no effect and ±100 for the full control effect; nearly all actives have a fitted effect of over 60% in size
#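 Multi-concentration screen (max 110 uM) measuring displacement of acetylated histone H3 peptide from BAZ2B by AlphaScreen, using 50 nM protein, 50 nM peptide and 10 ug/mL streptavidin donor plus Ni-chelate acceptor beads.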
# G9a inh: blocks human histone lysine methyltransferase G9a; actives 8.8% (n = 350,000); Potency, µM (titrated, usually from 102 µM), for inactives: at the highest dose activity, negative = inhibition, actives largely listed as inhibitors; AID 504332; G9a H3K9 monomethylation, AlphaScreen, 2 h; Q96KQ7; note: % is set by controls: 0 for no effect and ±100 for the full control effect; nearly all actives have a fitted effect of over 75% in size
#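 Signal arises when biotinylated H3K9 peptide, once monomethylated, bridges streptavidin donor and antibody-captured acceptor beads. Enzyme at 20 nM was preincubated 15 min with test compounds; peptide 500 nM and SAM 20 uM then reacted for 2 h.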
# JMJD2A Tudor inh: inhibitors of human JMJD2A Tudor domain | AID 504339 | AlphaScreen JMJD2A-Tudor / H3K4me3 peptide binding | Potency, µM (doses to about 114 µM), for the others: top-dose activity change, negative = inhibition, most hits filed as inhibitors | O75164 | actives 4.4% (n = 390,000); note: % is set by controls: 0 for no effect and ±100 for the full control effect; nearly all actives have a fitted effect of over 50% in size
# HP1b binding inh: HP1-beta chromodomain-methylated histone interaction inhibition. P83916. AlphaScreen HP1-beta / biotin-H3K9me3 peptide binding. actives 0.56% (n = 390,000). Potency, µM (highest dose often 114 µM), without a hit: at the highest dose activity change, negative = inhibition, most hits filed as inhibitors; note: nearly all actives have a fitted effect of over 70% in size
#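 Compound inhibition of the preformed complex between 50 nM HP1-beta and 50 nM biotinylated H3K9me3 peptide was read by AlphaScreen. Buffer was PBS pH 7.4 with 0.01% Tween-20. Incubations ran 30 min at room temperature, with 10 ug/mL donor/acceptor beads.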
# * marks the source's active call; other numbers are inactive results; ? = inconclusive; / = not tested or not shown; ! = a repeat was not active; [ ] = dose if it differs, or a comment. Rows were chosen to be rich in hits. Some 12% of all compounds tested hit in one or more screens of this group. Calls come from the whole dose curve; as a rule, active = well fitted curve in the direction sought with a large enough effect; inconclusive = small, poorly fitted or top-dose-only effect, or another doubt; inactive = no such curve, though single readings can be large; an effect the other way counts as inactive or inconclusive. Potency is the fitted concentration of half-maximal effect.
SMILES,Sfp PPTase inh,BAZ2B block,G9a inh,JMJD2A Tudor inh,HP1b binding inh
C[n+]1cccc2cccc([O-])c21,-22.1%,56.2µM*,/,?,1.4%
COc1ccc(-c2cn3nc(N4CCC(C(=O)Nc5ccc(C)cc5)CC4)sc3n2)cc1,/,0.8%,-31.4%[59 µM],-3.0%,21.5%
CNc1c(NS(=O)(=O)c2ccc3c(c2)CCCC3)c(=O)oc2ccccc12,2.2%,4.6%,-0.3%,-19.2%,1.4%
Cc1ccc2nsnc2c1NC(=S)NC(=O)c1ccco1,50.1µM*,-27.0%,3.16µM*,-27.5%,-4.6%
O=C(c1cc2ccccc2o1)N1CCN(c2ncccn2)CC1,/,/,/,-11.0%,28.6%
CC(=O)CSc1ncnc2nc[nH]c12,0.1%,-28.9%,-2.6%[59 µM],-24.0%,17.9%
Cc1cc(NC(=O)c2ccc([N+](=O)[O-])o2)ccc1NC(=O)c1ccco1,3.1%,?,79.4µM*,-22.7%,17.3%
CC1NC(=O)C(N)CNC(=O)C(C2CCN=C(N)N2)NC(=O)/C(=C/NC(N)=O)NC(=O)C(CNC(=O)CC(N)CCCN)NC1=O (centres undefined),4.4%,/,/,/,/
O=C(Nc1cccc(Cl)c1)c1ccc2nc(Cc3ccccc3)oc2c1,/,4.6%,10.4%[59 µM],-7.0%,37.4%[57 µM]
COc1ccccc1N1CCN(C(CNC(=O)C(=O)NCCc2ccccc2)c2cccnc2)CC1 (centres undefined),/,39.8µM*,5.62µM*,11.2µM*,20µM*
CCOc1ccccc1Nc1sc(C(=O)c2ccccc2)c(N)c1C(=O)NCCc1ccccc1,/,-2.1%,?,-34.0%,34.2%
C=CCNC(=O)c1ccc(C2SCC(=O)N2Cc2ccccc2)cc1 (centres undefined),1.9%,-16.5%,50.1µM*,-2.1%,27.0%
COc1cc(CN2CCN(c3cccc(C)c3C)CC2)cc(OC)c1O,-15.0%,50.1µM*,?,1µM*,-33.1%
CC[C@@]1(C(=O)OC)N[C@H](CN(C)S(=O)(=O)c2ccc(OC)cc2)[C@@H]2C(=O)N(C)C(=O)[C@@H]21,/,/,/,-12.9%,34.7%
CN(CC(=O)Nc1ccc(N2CCOCC2)cc1)C(=O)c1cc(F)c(F)cc1Cl,/,-2.3%,7.8%[0.501 µM],-19.4%,-16.8%
COc1cccc(Cn2nnc3c(=O)[nH]c(C4CCN(C(=O)c5ccccc5Cl)CC4)nc32)c1,/,-6.9%,-31.4%[59 µM],?,-6.1%
CC(C)Cc1nnc(NC(=O)C2CSC3(C)CCC(=O)N23)s1 (centres undefined),/,11.7%,-2.1%,-15.1%,0.9%
CCn1c2ccccc2c2cc(NC(=O)c3ccccc3[N+](=O)[O-])ccc21,14.5%,-37.6%,7.94µM*,-34.9%,2.9%
Cc1cc(C)c(NC(=O)C2CCN(S(=O)(=O)c3c(C)noc3/C=C/c3ccccc3F)CC2)c(C)c1,/,-0.8%,12.4%[59 µM],-12.5%,19.8%[57 µM]
CN(C)S(=O)(=O)c1cccc(NC(=O)C2CCN(S(=O)(=O)c3cccs3)CC2)c1,/,/,/,-9.0%,11.8%[57 µM]
CC(C)C[C@@H](C(=O)O)N(Cc1cccc(CN([C@@H](CC(C)C)C(=O)O)S(C)(=O)=O)c1)S(C)(=O)=O,6.0%,-10.4%,?,-22.7%,56.6%
Cc1cc(NC(=O)c2cc(-c3ccc(Cl)c(Cl)c3)on2)n(-c2ccccc2)n1,/,-14.8%,-8.5%[59 µM],-5.5%,28.9%
COc1ccc(NC2=Nc3cccc4cccc2c34)cc1,-19.6%,35.5µM*,?,44.7µM*,?
COc1cc(/C=C/c2cccc[n+]2C)ccc1OCC(=O)Nc1ccccc1,-12.2%,-15.1%,44.7µM*,-9.7%,9.2%
CC1CCCN(c2ccc(C(=O)NCc3ccc4c(c3)OCO4)cc2[N+](=O)[O-])C1 (centres undefined),3.4%,?,14.1µM*,?,?
SMILES,Sfp PPTase inh,BAZ2B block,G9a inh,JMJD2A Tudor inh,HP1b binding inh
CC(C)Sc1nc(N2CCCC2)c2c(c1C#N)CC(C)(C)OC2,-22.1%,-5.3%,4.6%[59 µM],11.3%,76.0%
CN[C@H](CC(=O)O)C(=O)O,100µM*,/,22.4µM*!,22.4µM*,-19.8%
CC(C)(C)OC(=O)N1CCN(C(=O)c2[nH]cnc2C(=O)N[C@@H](Cc2ccccc2)C(=O)OCc2ccccc2)CC1,8.8%,-1.6%[57.1 µM],/,-19.3%,47.2%
Cc1ccc(NC2Sc3ccccc3NC2=O)cc1 (centres undefined),8.91µM*,-35.5%,1.78µM*,50.1µM*,44.7µM*
CC(C)=CCC/C(C)=C/CO/N=C1/[C@H]2O[C@@H]2[C@@H](O)[C@H]2[C@H]1CCn1c(=O)n(C)c(=O)n12,-12.3%,/,/,/,/
COc1ccc(NS(=O)(=O)c2cc(-c3cnc(C4CC4)o3)ccc2C)cc1,8.6%,?,50.1µM*,?,-0.2%[57 µM]
COc1ccccc1Nc1nnc(SCC(=O)Nc2nc(-c3ccc(F)cc3)cs2)s1,2.3%,-7.5%,/,-13.6%,43.8%
CC(=O)N1C2(C=CC1(C)C(=O)NCCN1CCOCC1)CCCCC2 (centres undefined),20.5%,/,/,/,/
COc1ccc(/C=N/NC(=O)c2nn(-c3ccccc3)c(=O)c3c(N)scc23)cc1,7.08µM*,39.8µM*,0.355µM*,5.62µM*,?
COc1ccc(NC(=O)c2c(Nc3ccccc3)sc(C(=O)c3ccc(F)cc3)c2N)cc1,-17.2%,?,?,44.7µM*,-31.5%
CC1=C([N+](=O)[O-])C(c2ccc(O)c(O)c2)NC(=O)N1 (centres undefined),?,18.8%,10µM*,-19.2%,11.4%
CCOC(=O)c1cc(S(=O)(=O)Nc2c(C)cc(C)cc2C)[nH]n1,/,?,17.8µM*,-28.8%,21.6%[57 µM]
COc1ccc(NC(=O)CCc2c(C)nc3c(-c4ccc(F)cc4)c(C)nn3c2C)c(OC)c1,/,-3.0%,-26.0%[59 µM],-1.3%,33.3%
CCCCn1nnnc1NCc1ccc(N2CCCC2)cc1,-19.8%,?,-39.7%[12.7 µM],?,-19.0%
COc1ccc(C)cc1Nc1n[n+](-c2ccccc2)c(-c2ccc(SC)cc2)s1,?,56.2µM*,44.7µM*,?,-6.5%
COc1cc(OC)c(C(=O)NCc2ccco2)cc1OC,-3.2%,-1.5%,?,-13.2%,36.2%
CCCn1nc([N+](=O)[O-])c(C(C#N)c2nc3ccccc3o2)c(Cl)c1=O (centres undefined),-17.4%,20µM*,10µM*,56.2µM*,?
Cc1ccc(NC(=O)CC(NCC2CCCO2)C(=O)O)cc1C (centres undefined),-17.7%,-29.6%,2.24µM*,-12.6%,12.4%
CN1C2=CC=CC=CC2=[N+](C)C12C([N+](=O)[O-])=CC(=[N+]([O-])[O-])C=C2[N+](=O)[O-] (centres undefined),?,-35.6%,?,-13.5%,0.4%
CCOc1cc(/C=N/Nc2nc(-c3cccs3)c(NC(C)=O)s2)ccc1O,-27.7%,39.8µM*,20µM*,28.2µM*,20µM*
Cc1ccc(C)c(NC(=O)CN(C)C(=O)CSCc2c(C)noc2C)c1,/,11.2%,31.6µM*,-4.1%,22.5%
CCOC(=O)c1sc2ccccc2c1S(=O)(=O)N1CCN(c2cccc(C)c2C)CC1,/,-16.9%,1.1%[59 µM],-14.3%,12.4%
COc1ccc(OC)c(N=C2C(=O)Nc3ccccc32)c1,9.3%,?,?,-30.8%,0.1%
COc1cc(/C=C2/C(=O)N(c3ccc(Br)cc3)N=C2C)cc(OC)c1OC,?,39.8µM*,50.1µM*,35.5µM*,-35.1%
